Compound activity from PubChem.
AddAB inh: less growth of phage-infected E. coli with AddAB; E. coli expressing H. pylori AddAB, absorbance growth; AID 435030; inhibition, % at 11.9 µM; 0.29% of 330,000 active; in the data active = inhibition above about 12%;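 also: 0% = vehicle wells of infected cells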
phage Ecoli inh: E. coli growth loss with phage present; growth absorbance; inhibition, % at 11.9 µM; 0.26% of 360,000 active; in the data active = inhibition above about 11%
E coli growth-1: counter-screen for AddAB inhibitors: E. coli growth inhibition. E. coli V3065 growth, OD600 absorbance, 18 h. inhibition, % at 11.9 µM. 0.27% of 330,000 active. AID 449728;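 active = inhibition above the campaign's mean inhibition across all tested compounds plus 3 SD, cut at about 9.9% in these data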;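 also: uninfected addAB+ strain grown without phage in ampicillin broth; 0% = DMSO wells and 100% = ciprofloxacin 0.95 µg/ml wells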
E coli growth-2: inhibitors of Escherichia coli growth; AID 1053175; OD600, 23 h; stronger effect = lower value; OD600 absorbance (test concentration not listed); 0.21% of 330,000 active;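 active = OD600 absorbance below the run mean of sample wells minus 3.6 SD, in any replicate, cut at about 0.56 in these data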
Tat transport: inhibitors of E. coli Tat protein transport | inhibition, % at 10 µM | E. coli MC4100 TorA-mCherry Tat export, fluorescence | 0.036% of 340,000 active;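 active = mean replicate inhibition at least 50% and at least half of replicates individually reaching 50%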;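 also: exported cargo escapes ClpAP degradation while cytoplasmic cargo is degraded and loses fluorescence; 0% = median of neutral control wells and 100% = median of NaSCN control wells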
AddAB conf: growth loss of T4-infected E. coli expressing H. pylori AddAB, confirmed; inhibition, % at 11.9 µM; E. coli V3065 expressing H. pylori AddAB, T4 phage, OD; T4 phage with gene 2 nonsense mutations; shares compounds with AddAB inh; 64% of 880 active;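 active = mean inhibition above a set limit taken from the earlier primary screen, cut at about 13% in these data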;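 also: higher means less bacterial growth since AddAB block lets phage replicate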
RecBCD counter: AddAB counter-screen: growth loss of RecBCD+ E. coli infected with mutant T4 phage | shares compounds with AddAB inh | E. coli V66 + mutant T4 phage, OD growth | inhibition, % at 11.9 µM | 73% of 880 active | AID 488955;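 active = mean inhibition above the mean of solvent-only control wells plus 3 SD, cut at about 4% in these data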;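 also: optical density read after an 18 h incubation at 37 °C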
bact viab count: reduces bacterial viability, AddAB inhibitor counter-screen | shares compounds with AddAB inh | absorbance (AddAB counterscreen) | inhibition, % at 11.9 µM | 35% of 880 active; in the data active = inhibition above about 25%
Active calls of the source: *; · = no result shown. Only some compounds are listed: those with a hit (about 0.51% of all), similar ones and a draw of the others.

SMILES | AddAB inh | phage Ecoli inh | E coli growth-1 | E coli growth-2 | Tat transport | AddAB conf | RecBCD counter | bact viab count
CCCNC(=O)c1ccc2c(=O)c(O)c(-c3ccc(OC)cc3)[nH]c2c1 | 18* | · | 16* | 0.73 | -4 | 11 | 13* | 14
O=[N+]([O-])c1ccc(Sc2cccc[n+]2[O-])c2nonc12 | · | 60.1* | · | 0.0865* | 139.3* | · | · | ·
O=C(O)CN1C(=O)/C(=C\c2cc([N+](=O)[O-])ccc2OCc2ccccc2Cl)SC1=S | 3 | 2 | -1 | 0.54* | 3 | · | · | ·
CN(C)C(=O)c1cc(C(=O)c2ccc(Cl)cc2Cl)c[nH]1 | 4 | 2 | 2 | 0.68 | 0 | · | · | ·
N#CC(=C1C(=O)Nc2ccc(Br)cc21)c1ccccn1 | · | · | · | 0.681 | · | · | · | ·
O=C(Nc1nc2c(Cl)cccc2s1)c1ccc([N+](=O)[O-])o1 | 3 | 1 | 5 | 0.5* | -28 | · | · | ·
COc1ccc(OCc2cc(C(=O)N(C)C3CCOC3)no2)c(Cl)c1 (centres undefined) | 2 | 2 | 0 | 0.65 | -8 | · | · | ·
CN1C(=O)C2C(C1=O)C(c1ccc(Br)cc1)N1C(=O)c3ccccc3NC(=O)C21 (centres undefined) | · | · | · | 0.693 | · | · | · | ·
O=C(Nc1ccc2[nH]c(=O)[nH]c2c1)c1ccc([N+](=O)[O-])o1 | 18* | 7 | 19* | 0.64 | -10 | 57* | 9.0* | 24
COC(=O)c1cc(NC(=O)Nc2cccc(Cl)c2)ccc1Cl | 7 | 12* | 7 | 0.52 | -16 | · | · | ·
O=C(NCc1ccccc1)C(=O)NCC1OCCN1S(=O)(=O)c1cccs1 (centres undefined) | -1 | 2 | 0 | 0.68 | -5 | · | · | ·
Nc1c(Cl)ncnc1NN=Cc1ccccn1 | · | · | · | 0.444* | · | · | · | ·
C=CCN(c1ccccc1)S(=O)(=O)c1cccc(C(=O)NNC(=O)c2ccccc2O)c1 | 12* | 5 | 0 | 0.7 | -4 | 5 | 4 | 4
CCC(=O)NC(c1ccc(C)cc1)c1cc(Cl)c2cccnc2c1O (centres undefined) | 21* | · | 25* | · | -11 | 16* | 17* | 14
COCC1CCN(Cc2nc(COc3ccccc3)no2)C1 (centres undefined) | 32* | -1 | 33* | 0.71 | 5 | -5 | -1 | -5
CC(C(=O)NCCc1c[nH]c2ccccc12)C1C[C@@]1(C)C(NC(=O)OCc1ccccc1)c1ccccc1 (some centres undefined) | · | · | · | 0.734 | · | · | · | ·
O=C(CCN1CCCCC1)NNC(=S)NC(=O)c1ccc(Br)cc1 | 0 | -3 | -1 | 0.6 | -1 | · | · | ·
COc1cc2cccc(OC)c(=O)c2c(OC)c1OC | 4 | 1 | 4 | 0.74 | -4 | · | · | ·
COc1ccc(OCC(O)CNC(=O)c2ccc(Br)cc2)cc1 (centres undefined) | 0 | 3 | 2 | 0.73 | 1 | · | · | ·
O=S(=O)(Nc1ncccn1)c1ccccc1 | 0 | 3 | -1 | 0.64 | -6 | · | · | ·
Cc1cc(O)c(Sc2ncn[nH]2)cc1NS(=O)(=O)c1ccc(Cl)cc1 | 1 | 3 | -1 | 0.69 | 6 | · | · | ·
COc1ccc(OCC(O)CNc2ccc(Br)cc2)cc1 (centres undefined) | 12* | 11 | 9 | 0.58 | -45 | 13* | 9.3* | 10
O=C(N/N=C/c1c(O)n(-c2ccccc2Cl)c(=O)c2ccccc12)c1cccnc1 | · | 5 | · | 0.64 | 7 | · | · | ·
CCOC(=O)c1cn(C2CC2)c2c(F)c(NCCCN(C)C)c(F)cc2c1=O | 13* | 1 | 8 | 0.65 | 1 | 13* | 1 | 4
O=C(Nc1cccc(NC(=O)c2ccccc2Cl)c1)c1ccc([N+](=O)[O-])o1 | 13* | 9 | 11* | · | -24 | 84* | 5.5* | 21
SMILES | AddAB inh | phage Ecoli inh | E coli growth-1 | E coli growth-2 | Tat transport | AddAB conf | RecBCD counter | bact viab count
Cc1cc(C)c(S(=O)(=O)N2CCOC2CNC(=O)C(=O)NCc2cccnc2)c(C)c1 (centres undefined) | 54* | 1 | 34* | 0.72 | 3 | -1 | 1 | -1
CC1=NN(C(N)=S)C(=O)C1N=Nc1cccc2ccccc12 (centres undefined) | 7 | · | 14* | · | · | · | · | ·
CNS(=O)(=O)c1ccc(NC(=O)Nc2cccc(F)c2)cc1 | 10 | 5 | 7 | 0.51* | -7 | · | · | ·
NC(=O)c1cc(C(=O)c2ccc(Cl)cc2Cl)c[nH]1 | 3 | 2 | 1 | 0.5* | -13 | · | · | ·
COc1ccc(N2CCN(C(=O)CSc3nnc4c(C)cc5c(C)cc(C)cc5n34)CC2)cc1 | 96* | 1 | 94* | 0.72 | -3 | -4 | -1 | -6
CCCC(=O)NC(c1ccc2c(c1)OCO2)c1cc(Cl)c2cccnc2c1O (centres undefined) | 23* | · | 24* | 0.68 | -5 | 21* | 22* | 23
O=C(CCN1CCOCC1)NNC(=S)NC(=O)c1ccc(Br)cc1 | 1 | -3 | 3 | 0.47* | -2 | · | · | ·
CN(C)CCCNc1cc(C(C)(C)C)nc2c(-c3ccc(Cl)cc3)cnn12 | -4 | 2 | -5 | 0.27* | 14 | · | · | ·
Cc1ccc(CNC(=O)C(=O)NCC2OCCN2S(=O)(=O)c2cccs2)cc1 (centres undefined) | 95* | 2 | 87* | 0.73 | -5 | 3 | -1 | -2
Cc1ccccc1NC1=C/C(=N\S(=O)(=O)c2ccc(C(=O)O)cc2)c2ccccc2C1=O | 11 | 6 | 4 | 0.64 | -16 | · | · | ·
COc1ccc(C=NNC(=S)SCN2C(=O)C3CCC(C)(C2=O)C3(C)C)cc1 (centres undefined) | · | · | · | 0.715 | · | · | · | ·
Cc1ccc(NC(=O)c2ccc([N+](=O)[O-])o2)cc1C | 27* | 10 | 31* | 0.47* | -18 | 98* | 11* | 31*
Oc1c(C(Nc2nccs2)c2ccc(C(F)(F)F)cc2)ccc2cccnc12 (centres undefined) | · | 9 | · | 0.7 | -1 | · | · | ·
NC(N)=NN=Cc1ccc(OCc2ccccc2)c(OCc2ccccc2)c1 | · | · | · | 0.069* | · | · | · | ·
CCCNC(=O)c1ccc2c(=O)c(O)c(-c3ccsc3)[nH]c2c1 | 18* | · | 18* | · | -11 | 13* | 12* | 11
O=c1oc2cc(O)ccc2s1 | 8 | 2 | 10.0* | · | -1 | · | · | ·
O=C(NCCCn1ccnc1)c1ccc(Cl)c(Cl)c1 | 1 | 1 | 1 | 0.6 | 3 | · | · | ·
NC(=S)N/N=C/c1c(O)ccc2ccccc12 | 2 | 1 | 2 | · | -4 | · | · | ·
Cc1csc(N=Cc2ccc([N+](=O)[O-])o2)n1 | · | 12* | · | · | · | · | · | ·
Cc1ccc2nc(-c3ccccn3)c(Nc3ccccc3C)n2c1 | 1 | -2 | 1 | 0.5* | -28 | · | · | ·
